{"source": "the supplement of paper PMC6555819", "data": [{"test_system": "LXRa:RXRa (NR concentration 270 nM, RXRa partner concentration 90 nM)", "assay": "PBM binding z-score (relative to random genomic background probes); higher = stronger binding; sequences stand for … in GC…GCGATTGACAGCGTAGAATGAAGG", "method_in_brief": "(§1)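 Custom Agilent 4×180K protein-binding microarrays carried double-stranded probes. Their 34-nt variable regions held direct-repeat seeds, single-nucleotide variants, half-site ablations and random human genomic background sequences. Arrays were incubated 1 h with ligand-free nuclear receptor dimers in PBS pH 7.4, 2% milk, 0.02% Triton X-100, 1 mM DTT, 0.2 mg/mL BSA and 0.4 mg/ml salmon testes DNA. Antibodies against each partner (one per run) detected binding, and scanned fluorescence was regression-normalized. Binding z-scores use random background probes as reference.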", "values": [{"sequence": "TCTCGGAGGACACGAAAGGTCATAGCTCGACATC", "PBM binding z-score": 5.36}, {"sequence": "CCGGACAGGTGAAAGGTAACTCAGTCTGGTACGC", "PBM binding z-score": 0.472}, {"sequence": "CCAGACAGGTGAGAAGGTAACTTAGCCTCGATTA", "PBM binding z-score": 0.133}, {"sequence": "TCGAGTAGGTTAGTCGGGGCATTCAACCAACATA", "PBM binding z-score": 0.112}, {"sequence": "CCTTGCAGGCCAATCTGGGTCACTCAAGGCTTGA", "PBM binding z-score": 1.37}, {"sequence": "CTCGAAAGGTCGGTTGAGGTGAGTACACGGATAA", "PBM binding z-score": 1.85}, {"sequence": "CCTGCTAGGTCGATGGTCAGCTAAAGCAGCTCGC", "PBM binding z-score": -0.179}, {"sequence": "CCTCGGAGGACAGAAGGTCAGGGCTGTCCGCTTT", "PBM binding z-score": 1.47}, {"sequence": "CCTACTGGGCCAAGGTCAATGATCAGTCAAAGCA", "PBM binding z-score": 2.33}]}, {"test_system": "LXRa homodimer (NR concentration 270 nM)", "assay": "PBM binding z-score (relative to random genomic background probes); higher = stronger binding; sequences stand for … in GC…GCGATTGACAGCGTAGAATGAAGG", "method_in_brief": "as §1", "values": [{"sequence": "ATCGAAAGGTAGACGAGGTGAGTATACACCGTTT", "PBM binding z-score": -0.253}, {"sequence": "CAGCCTAGGTCAGGGCCGGTATAGGAGGAACGTT", "PBM binding z-score": -0.703}, {"sequence": "CAAACTAGGTCAAGAGGTCGAAGTCCGCTTCCCG", "PBM binding z-score": 1.22}, {"sequence": "TAGCCTAGGTCATTGGGGCAGTATAGTACGCATC", "PBM binding z-score": 1.22}, {"sequence": "CGAACTAGGTCATTGACAGGACAGTGAATAGTAA", "PBM binding z-score": 0.461}, {"sequence": "AGATGTAGGTTACATCCGGGTCATTCAGGCTATG", "PBM binding z-score": 0.937}, {"sequence": "CAAACTAGGTCAAAGAGGTCAAAGTCCGTGCGTA", "PBM binding z-score": 6.39}, {"sequence": "CATACAGGGTCAGCTAGGCCAGGGTAGGGACGGC", "PBM binding z-score": -0.0552}, {"sequence": "GCTTACGGGTCGAAGGTTATAGCATGAATAGAAT", "PBM binding z-score": -0.187}, {"sequence": "CCTATTGGGCCACGAAAGGTCATTGATTCAGTGA", "PBM binding z-score": 5.04}, {"sequence": "CCCACTGGGCCAAAGGTCATTGATTCCAATGCTC", "PBM binding z-score": 4.26}, {"sequence": "CCGACTGGGGCAAAAGTTACCATACTCAGTACGA", "PBM binding z-score": -0.126}, {"sequence": "ACTAGCAGGCCAAGTTTGGGTCACTCTAACAAAG", "PBM binding z-score": -0.399}, {"sequence": "CGAACTAAGTCAGAACAGGACAGTGAAGGATGAT", "PBM binding z-score": 0.0634}, {"sequence": "ACAGACAGTTGATGAAGGTAACTCAGGCTATCAT", "PBM binding z-score": -0.193}, {"sequence": "ATCTCTAGGTAACCAAGTTCAGTGGATGCCGAAC", "PBM binding z-score": 0.622}, {"sequence": "CAAACTAGGTCACCGGAAGGTCAAGGTCCGCATG", "PBM binding z-score": 3.66}, {"sequence": "CCTTACGGGTCACTGACAGTTTATAGCATTTGGA", "PBM binding z-score": 0.494}, {"sequence": "AGGCAAAGTTCAGGACGAGGTAACGTAAAGCACG", "PBM binding z-score": 1.15}, {"sequence": "CGTCCAAGGCCAGCAGGTCAGTGAAAGCGACGTG", "PBM binding z-score": -0.472}, {"sequence": "ATCTCTAGGTAAGACTCAGTGCAGTGAAGAACGC", "PBM binding z-score": 0.212}, {"sequence": "CCGACTGGGGCATAAGGTTAACATAAGCCAGCCC", "PBM binding z-score": -0.335}, {"sequence": "CCTAGCAGGCCAGGGTCACTCATGCATTTCGCTT", "PBM binding z-score": -0.432}, {"sequence": "CAAACTAGGTCAAGAGGTCATAGTCCGCTTCCCG", "PBM binding z-score": 5.4}, {"sequence": "ATCTCTAGGTAAGAGTCAGTTCAGTGAAGAACGC", "PBM binding z-score": 0.44}, {"sequence": "GGAACGAGGGCGAGTTGATAGCAGAGTTTGATGG", "PBM binding z-score": -0.54}, {"sequence": "CGTCAATGTTCAAGGTAACGTAACAGAAAGCAGC", "PBM binding z-score": -0.233}, {"sequence": "CCTACTGGGCCAAGGGCATTGATCAGTCAAAGCA", "PBM binding z-score": -0.484}, {"sequence": "ATATGTCGGTTATCGGGTCATTCAGTTTGCGCAT", "PBM binding z-score": 1.64}, {"sequence": "GCTAGCAGGCCATTTGGGTCACTCAGTGACGGGC", "PBM binding z-score": -0.609}, {"sequence": "CATTACGGGTCAAGGTTATAGCACGGGTGGTACG", "PBM binding z-score": 1.53}, {"sequence": "TCTCGGAGGACACGAAAGGTCATAGCTCGACATC", "PBM binding z-score": 5.67}, {"sequence": "CCGGACAGGTGAAAGGTAACTCAGTCTGGTACGC", "PBM binding z-score": -0.206}, {"sequence": "CCAGACAGGTGAGAAGGTAACTTAGCCTCGATTA", "PBM binding z-score": -0.108}, {"sequence": "TCGAGTAGGTTAGTCGGGGCATTCAACCAACATA", "PBM binding z-score": 0.0145}, {"sequence": "CCTTGCAGGCCAATCTGGGTCACTCAAGGCTTGA", "PBM binding z-score": -0.554}, {"sequence": "CTCGAAAGGTCGGTTGAGGTGAGTACACGGATAA", "PBM binding z-score": -0.128}, {"sequence": "CCTGCTAGGTCGATGGTCAGCTAAAGCAGCTCGC", "PBM binding z-score": -0.637}, {"sequence": "CCTCGGAGGACAGAAGGTCAGGGCTGTCCGCTTT", "PBM binding z-score": 0.0831}, {"sequence": "CCTACTGGGCCAAGGTCAATGATCAGTCAAAGCA", "PBM binding z-score": 0.441}]}]}
